test system: Plasmodium falciparum; assay: GSK_TCMDC: Inhibition of Plasmodium falciparum 3D7 in whole red blood cells, using parasite LDH activity as an index of growth. Test compounds present at 2uM; assay type: functional

Compared with Nc1nc2c(ncn2OC[C@H]2COP(=O)([O-])CO2)c(=O)[nH]1.[Na+], Cc1cccc(-c2nn(-c3ccccc3)c3[nH]c(=O)c(CNC4CCCC4)cc23)c1 is higher in Inhibition: 92% for the first, 98% for the second.

Going from Cl.O=S(=O)(Nc1cc2c(cc1O)CCN(C1CCC1)CC2)c1ccc(-c2ccc(F)cc2)cc1 to O=C(Nc1ccccc1O)C1CCN(c2ncnc3cc(-c4ccc(F)cc4)sc23)CC1, the Inhibition falls from 100% to 97%.

First: Cc1cc(N(CCCN(C)C)Cc2cc(F)cc(F)c2)nc(Nc2ccc(Cl)cc2)n1
Second: CCN(CCCN1CCCCC1)c1cc(C)nc(Nc2cc(C)ccc2C)n1.O=C(O)C(F)(F)F
The Inhibition of the first is higher: 99% for the first, 93% for the second.

Going from Cc1ccc(Nc2nccc(Nc3ccc4c(c3)nc(Nc3cc(C(C)(C)C)on3)n4C)n2)cc1S(C)(=O)=O to CCC(C)NS(=O)(=O)c1ccc2nc(Nc3ccc(C)c(Cl)c3)n([C@H](C)C(C)(C)C)c2c1 (some centres not stated), the Inhibition falls from 100% to 98%.

Going from COc1ccc(NC(=O)[C@H](Cc2ccccc2)Nc2cc(C)nc(NCCc3cccnc3)n2)cc1.O=C(O)C(F)(F)F to Cc1cc(N[C@@H](CC(C)C)C(=O)Nc2ccccc2)nc(Nc2ccccc2)n1.O=C(O)C(F)(F)F, the Inhibition rises from 98% to 99%.

First: Cc1cc(NCc2ccccc2)nc(NCc2ccccc2)n1
Second: COc1cc2nc(NCCn3cccn3)nc(NCCc3ccccc3)c2cc1OC
The Inhibition of the first is lower: 91% for the first, 100% for the second.

First: O=C(Nc1cccc(CN2CCN(C(=O)c3cccc(Cl)c3)CC2)c1)c1cccs1.O=C(O)C(F)(F)F
Second: COc1ccc(-c2ccc(NC(=O)c3cccs3)cc2)cc1CN1CCCN(C)CC1.O=C(O)C(F)(F)F
The Inhibition of the first is lower: 94% for the first, 100% for the second.

Going from CCOC(=O)c1ccc(NC(=O)Nc2ccc(Cn3ncc(N4CCCNCC4)c(Cl)c3=O)cc2)cc1.O=C(O)C(F)(F)F to O=C(Nc1ccc(Cn2ncc(N3CCCNCC3)c(Cl)c2=O)cc1)Nc1cccc(Oc2ccccc2)c1.O=C(O)C(F)(F)F, the Inhibition falls from 88% to 81%.

First: Fc1ccccc1C=NN=c1cc[nH]c2ccc(C(F)(F)F)cc12
Second: Cc1ccc(C(=O)NCC2CCN(c3ccc(C(F)(F)F)cc3NC(=O)c3ccco3)CC2)cn1
The Inhibition of the first is higher: 100% for the first, 91% for the second.

Going from OC1=C2C(=Nc3ccccc3SC2c2ccccc2)c2ccccc21 (configuration not stated) to O=c1cc(NCCCNC2CCCc3c2ccc2ccccc32)[nH]c2ccccc12 (configuration not stated), the Inhibition rises from 86% to 94%.

First: COc1ccc(NC(=O)c2ccc(Br)c(C)c2)cc1N1CCN(CCCc2c[nH]c3ccccc23)CC1
Second: N#Cc1ccc(-c2ccc(C(=O)NCCCCN3CCC(c4cn(CCCO)c5ccccc45)CC3)cc2)cc1
The Inhibition of the first is higher: 100% for the first, 98% for the second.

Going from CC[C@H](C)CNC(=O)c1cncc(-c2ccc(CNCC3CNCCCO3)cc2)c1.O=C(O)C(F)(F)F (some centres not stated) to CCCNCc1ccc(-c2ccc(CN(Cc3ccc4c(c3)OCO4)C(=O)Cc3cccnc3)cc2)nc1.O=C(O)C(F)(F)F, the Inhibition falls from 100% to 94%.

Compared with COc1cc(OC)cc(-c2nnc(Sc3ccc(C#N)c([N+](=O)[O-])c3)n2C)c1, COc1ccc(CNC(=O)NC2CCN(c3ccnc(Nc4ccc(OC)cc4)n3)C2)cc1 (configuration not stated) is lower in Inhibition: 95% for the first, 87% for the second.

Cc1cccc2nc(-c3cccc(-c4cccc(CNCc5ccccc5)c4)c3)[nH]c12.O=C(O)C(F)(F)F and NCc1ccc(CNCc2cccc(-c3cccc(-c4nc5ccccc5[nH]4)c3)c2)cc1.O=C(O)C(F)(F)F are the same in Inhibition: 100% for the first, 100% for the second.

Going from CCOC(=O)c1ccc(NC(=O)Nc2ccc(-c3cccc(-c4nc5cccc(C)c5[nH]4)c3)cc2)cc1 to N#Cc1cnc2cc(-c3cnc(CNCCN4CCOCC4)s3)ccc2c1Nc1ccc(Oc2ccccc2)cc1, the Inhibition falls from 100% to 97%.

First: Cc1[nH]c(C)c(-c2cc3ccccc3o2)c(=O)c1Cl
Second: CC1CCN(Cc2c(O)ccc3c(O)c(-c4nc5ccccc5s4)c(=N)oc23)CC1
The Inhibition of the first is lower: 92% for the first, 98% for the second.

Compared with Cc1cccc(CN2CCCC3(CCN(Cc4ccccc4O)C3)C2)c1 (configuration not stated), CC(C)(C)c1ccc(CN2CCCCC(NC(=O)c3cc(-c4ccccc4Cl)cs3)C2)cc1.O=C(O)C(F)(F)F (configuration not stated) is higher in Inhibition: 99% for the first, 100% for the second.

Compared with CCn1c(-c2ccccc2)cc2nnc3ccccc3c21, NC1=Nc2ccc(Cl)cc2C1(O)c1ccccc1 (configuration not stated) is higher in Inhibition: 92% for the first, 100% for the second.

Compound CCCc1cc(Cc2cnc(N)nc2N)cc(CCC)c1OCCCCCC(=O)OCC has an Inhibition of 95%.

Source: ChEMBL document CHEMBL1157539, “Thousands of chemical starting points for antimalarial lead identification” (Nature, 2010)
